From the supplement of paper PMC3334620
In all, about 33,000 sequences were measured (“E-score (-0.5 to 0.5)”: median about -0.016, highest 2% from about 0.3 on). The full list was thinned out, with the highest values kept by preference.

target: T1, Yer184c (UniProt P39961); assay: PBM E-score (8-mer binding enrichment) (E-score (-0.5 to 0.5)); higher = stronger / more preferred TF binding; details: protein concentration: 100 nM; construct: GST-full length
T1 sequence: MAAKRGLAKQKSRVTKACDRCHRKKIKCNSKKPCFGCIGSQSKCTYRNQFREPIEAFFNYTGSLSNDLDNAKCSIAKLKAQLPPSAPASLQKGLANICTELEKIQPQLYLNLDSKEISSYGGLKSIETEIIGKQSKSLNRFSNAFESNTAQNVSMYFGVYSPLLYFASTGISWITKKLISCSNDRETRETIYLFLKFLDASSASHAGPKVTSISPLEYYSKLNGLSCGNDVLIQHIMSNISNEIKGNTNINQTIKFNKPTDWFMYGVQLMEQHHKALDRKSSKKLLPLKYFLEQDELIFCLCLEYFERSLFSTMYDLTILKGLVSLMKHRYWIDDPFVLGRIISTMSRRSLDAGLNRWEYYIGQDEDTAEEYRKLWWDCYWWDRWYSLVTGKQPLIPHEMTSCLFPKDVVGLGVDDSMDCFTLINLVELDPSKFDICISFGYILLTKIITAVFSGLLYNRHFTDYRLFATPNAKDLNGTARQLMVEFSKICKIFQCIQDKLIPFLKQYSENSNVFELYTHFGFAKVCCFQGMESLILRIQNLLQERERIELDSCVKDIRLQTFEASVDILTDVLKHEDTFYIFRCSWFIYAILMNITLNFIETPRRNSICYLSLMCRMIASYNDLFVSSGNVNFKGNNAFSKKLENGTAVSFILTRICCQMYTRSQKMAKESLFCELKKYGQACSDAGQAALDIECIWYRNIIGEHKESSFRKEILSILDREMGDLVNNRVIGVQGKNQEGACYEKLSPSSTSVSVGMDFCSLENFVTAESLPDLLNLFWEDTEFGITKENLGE
Method: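 Universal 'all 10-mer' protein binding microarrays (Agilent AMADID 015681) probed with GST-tagged S. cerevisiae TFs (full-length or DBD) made by in vitro transcription/translation (PURExpress), about 100-200 nM. Bound TF was detected with fluorescent anti-GST. Each ungapped 8-mer (which stands for itself and its reverse complement) is scored by the PBM enrichment score (E-score), a modified Wilcoxon-Mann-Whitney statistic from -0.5 to +0.5, computed with the Universal PBM Analysis Suite. Scale: above 0.35 generally sequence-specific binding.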

Sequence	PBM E-score
TGGGAAAA	-0.0424
ACACTCTC	0.0613
CGGTTAAG	0.269
CTCCGGCC	0.125
TACTATGA	0.142
CGCCGAGC	0.344
GGGTTAGA	-0.134
ATACCCAT	-0.0126
ACGGATAA	0.299
AAAATTAC	0.127
GGGAGTAA	0.109
GAAAGAGC	-0.0552
CAGGGAAA	0.0066
TTCCGAAA	0.37
CATTCGGC	0.269
CCGTGCCA	-0.127
GCGCCAAA	-0.00708
CATCCGAA	0.338
GAGCCGCC	0.0613
CTACGCAA	-0.00413
GCCCCGGA	0.234
TTCAGAAA	0.0478

Sequence	PBM E-score
CGGAACCG	0.364
AAGCCGTC	0.187
AAAACTGT	0.0544
TAATCTGA	-0.00734
ACTCTGCG	0.013
ACCCGAAA	0.169
GCCCAGTA	-0.14
ATGCCGGC	0.399
CCGGATTC	0.33
GCAGGAAC	-0.0354
GAGGCCCA	-0.319
ACGCCCGA	0.056
GCTTGTCC	0.114
ATGGTATA	-0.0158
ATATATAG	0.282
CGAGCTCC	0.0493
CGGCCGTA	0.311
TCGGCGAA	0.294
ACATCCGC	0.252
ATATCCGA	0.343
ATGCTCTG	-0.178
CAAGAATG	0.103

Sequence	PBM E-score
ACGGCGCC	0.122
CGTTCCGA	0.236
GACACCTA	-0.129
AACGGAGT	0.312
CGGCGCCG	0.443
AGTAATAC	0.106
CGGATCAG	0.224
ACCGGAAT	0.233
TCCGGTAA	0.387
CTTCCGTA	0.322
ATTCGGCG	0.282
ATGCATTA	0.0989
AGGAAATC	0.0763
AGGGGCTC	-0.341
CACTTCTC	-0.119
AATATTAT	0.293
ACTTCTAG	-0.28
CAACTGAC	-0.106
CCGGGACC	0.342
CGATGCTA	0.084
AAGAGGCC	-0.172
ACGCAATA	0.135

Sequence	PBM E-score
GTCCGAAA	0.316
ATACATAT	0.255
GTCCTGCA	-0.122
TAGATGGA	-0.162
GATCTCGA	0.115
CTTCAAGA	0.171
AAATTGCC	0.168
ATTAAAAG	0.172
CGGCGCAC	0.216
ACGCGGTA	-0.105
GGGACCGA	0.158
ATCTCGGA	0.31
GGTGGGAC	-0.349
CCTCCGTA	-0.0207
ATATTTAC	0.202
TGACTGAA	-0.14
ACGGCGAT	0.188
GCCCGGAA	0.359
CGGATAAA	0.417
AGGACAAG	-0.102
